Drawing on PubChem BioAssay (NCI), this text covers growth for eleven compounds.

The panel holds about 83,000 compounds, 20% with a hit somewhere; the sample as a whole holds those more often.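 Note: values are percent growth. 100 is the growth of untreated cells, values between 100 and 0 indicate rising inhibition; between -100 and 0 indicates cell death.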 Unmarked numbers belong to inactive results. Activity calls are given as the source filed them. Rule for the calls: active = growth percent below 10; inactive = the rest.

Some test systems named below: NCI-H23 lung; NCI-H226 lung; NCI-H322M lung; HOP-62 NSCLC; NCI-H460 lung; HOP-92 NSCLC; NCI-H522 lung; A549/ATCC NSCLC; 786-0 renal; COLO 205 colon.
Holding throughout (assay): NCI-60 one-dose screen, 48 h (100 = growth as untreated, 0 = no growth, -100 = all killed)
Holding throughout (conditions): 10 µM unless noted

Consider `COC(=O)c1ccc(CSc2nnc(-c3c(C)nc4ccc(C)cn34)o2)cc1`, for which the growth in the assay with NCI-H23 lung was 85.9%; with NCI-H226 lung, 95.2%; in the assay on NCI-H322M lung, 98.2%; in the assay on HOP-62 NSCLC, 89.6%; with NCI-H460 lung it was 109%; in the assay on HOP-92 NSCLC, 92%. The growth in the assay on NCI-H522 lung was 83.5%; in the assay on A549/ATCC NSCLC it was 103%; in the assay on 786-0 renal, 91.8%; with COLO 205 colon it was 117%.

With `C[C@]12CC[C@@H]3c4cc(OC(F)F)c(O)cc4CC[C@H]3[C@@H]1CC[C@@H]2OS(N)(=O)=O`, the growth with NCI-H23 lung is 3.46% (active); with NCI-H226 lung it was 57.4%; with NCI-H322M lung it was 45.4%; in the assay on HOP-62 NSCLC, 43.3%; with NCI-H460 lung it was 13.9%; in the assay on HOP-92 NSCLC it was 74.6%. In addition, the growth was 26% in the assay with NCI-H522 lung, 31.3% with A549/ATCC NSCLC, 56.4% in the assay with 786-0 renal and 10.7% with COLO 205 colon.

`O=C1/C(=C/c2ccccc2)CCc2nc3ccccc3c(/C=C/c3ccc(Cl)cc3)c21`: the growth in the assay with NCI-H23 lung is 85.5%; in the assay with NCI-H226 lung, 92.3%; with NCI-H322M lung it was 94.6%; in the assay on HOP-62 NSCLC it was 110%; with NCI-H460 lung, 93.4%; in the assay on HOP-92 NSCLC, 79.8%. In addition, the growth with NCI-H522 lung is 71.1%; in the assay with A549/ATCC NSCLC it was 93.5%; in the assay on 786-0 renal it was 99.8%; in the assay with COLO 205 colon, 104%.

Turning to `Cc1ccccc1NC(=O)N/C(N)=N/c1nc(C)c(C)s1`, the growth with NCI-H23 lung is 42.7%; in the assay on NCI-H226 lung it was 60%; with NCI-H322M lung, 46.2%; with HOP-62 NSCLC, 43.9%; in the assay with NCI-H460 lung, 10.5%; with HOP-92 NSCLC, 73.6%. The growth is 16.3% in the assay with NCI-H522 lung, 40.2% in the assay on A549/ATCC NSCLC, 51.4% in the assay with 786-0 renal and 10.1% in the assay on COLO 205 colon.

Take `Cc1ccc(CCC(=O)Nc2ncc(Cc3cc(Cl)ccc3Cl)s2)o1`: the growth with NCI-H23 lung is 31.9%; in the assay with NCI-H226 lung it was 45.5%; in the assay with NCI-H322M lung it was 33.3%; with HOP-62 NSCLC, 35.6%; in the assay with NCI-H460 lung, 5.71% (active); with HOP-92 NSCLC, 56.6%. Besides, the growth in the assay on NCI-H522 lung is 3.08% (active); with A549/ATCC NSCLC, 23.1%; with 786-0 renal, 26.1%; in the assay with COLO 205 colon it was 2.59% (active).

As to `Cc1ccc(NS(=O)(=O)c2ccc3c(c2)C2OCCC2C(c2ccc(C(=O)C(C)C)cc2)N3)cc1C` (stereo unspecified), the growth in the assay on NCI-H23 lung was 38.7%; in the assay with NCI-H226 lung, 45.3%; with NCI-H322M lung, 82.2%; in the assay with HOP-62 NSCLC, 70.3%; in the assay with NCI-H460 lung it was 31.7%; with HOP-92 NSCLC it was 74%. Further, the growth in the assay on NCI-H522 lung is 39.2%; with A549/ATCC NSCLC, 27.4%; with 786-0 renal it was 58.9%; in the assay on COLO 205 colon it was 30.8%.

As to `O=C1Nc2ccccc2/C1=C/c1cn(C(=O)c2c(Cl)cccc2Cl)c2ccccc12`, the growth with NCI-H23 lung was 56.9%; in the assay on NCI-H226 lung, 48.2%; in the assay with NCI-H322M lung, 90.4%; with HOP-62 NSCLC it was 88.8%; in the assay on NCI-H460 lung, 71.2%; in the assay on HOP-92 NSCLC, 49.1%. For the same compound, the growth in the assay on NCI-H522 lung is 55.3%; in the assay on A549/ATCC NSCLC it was 36.7%; in the assay on 786-0 renal, 57.1%; in the assay on COLO 205 colon, 41.7%.

Turning to `CSc1n(Cc2ccc3ccccc3c2)c(C)c[n+]1Cc1ccc2ccccc2c1`, the growth was -37% (active) in the assay with NCI-H226 lung; 40.5% in the assay on NCI-H322M lung; 4.62% (active) in the assay on HOP-62 NSCLC; -0.332% (active) in the assay on NCI-H460 lung; -44.4% (active) in the assay on HOP-92 NSCLC; -26.9% (active) in the assay with NCI-H522 lung. Further, the growth is 16.5% in the assay on A549/ATCC NSCLC, 8.97% (active) with 786-0 renal and -54.3% (active) with COLO 205 colon.

Regarding `Cc1ccc(-c2cc3c(cc2O)C2CCCCC2(N2CCOCC2)O3)cc1` (stereo unspecified), the growth in the assay with NCI-H226 lung is 108%; in the assay with NCI-H322M lung, 101%; in the assay with HOP-62 NSCLC it was 110%; in the assay with NCI-H460 lung, 103%; in the assay on HOP-92 NSCLC, 85.7%; in the assay on NCI-H522 lung it was 82.7%. In addition, the growth in the assay on A549/ATCC NSCLC was 96.1%; with 786-0 renal it was 108%; with COLO 205 colon, 113%.

In the case of `CCCc1cc2c(=O)c(C(=O)OC)c[nH]c2cc1N(CC)CC`, the growth with NCI-H226 lung is 81.7%; in the assay on NCI-H322M lung, 84.2%; in the assay with HOP-62 NSCLC, 90%; with NCI-H460 lung, 102%; in the assay on HOP-92 NSCLC it was 111%; in the assay on NCI-H522 lung it was 73.7%. In addition, the growth was -20% (active) in the assay on A549/ATCC NSCLC, 101% in the assay with 786-0 renal and 119% in the assay on COLO 205 colon.

For the compound `COC(=O)[C@]12CC[C@@H](C)[C@H](C)[C@@H]1C1=CC[C@@H]3[C@@]4(C)C(C=O)=C[C@@](C)(COC(C)=O)C4=CC[C@@]3(C)[C@]1(C)CC2`, the growth with NCI-H226 lung is 11.2%; in the assay on NCI-H322M lung it was 24.8%; in the assay with HOP-62 NSCLC it was -7.82% (active); in the assay with NCI-H460 lung, -29.1% (active); in the assay with HOP-92 NSCLC, -9.34% (active); in the assay with NCI-H522 lung, -30.5% (active). For the same compound, the growth with A549/ATCC NSCLC is 5.26% (active); with 786-0 renal, -33.7% (active); in the assay on COLO 205 colon, -66.5% (active).
